Results: PubChem BioAssay (EPA / NIEHS)
Where a structure was tested more than once in an assay, its records may differ in their call. Activity calls are given as the source filed them. Rule for the calls: active = hit-call score of the fitted dose curve at least 0.9, where 1 is the maximum; inactive = score below 0.9.

What follows are compounds tested against Hepatocyte nuclear factor 3-beta (Homo sapiens) (UniProt Q9Y261) (assay: ATG_FoxA2_CIS: Attagene CIS-FACTORIAL HepG2 Assay for human Forkhead box A2 (FOXA2) (AID 2282942)). Conditions: HepG2 cis-reporter transcription factor activity, 24 h; actives raise or lower the signal.
Hepatocyte nuclear factor 3-beta (Homo sapiens), sequence (Q9Y261 whole entry, looked up): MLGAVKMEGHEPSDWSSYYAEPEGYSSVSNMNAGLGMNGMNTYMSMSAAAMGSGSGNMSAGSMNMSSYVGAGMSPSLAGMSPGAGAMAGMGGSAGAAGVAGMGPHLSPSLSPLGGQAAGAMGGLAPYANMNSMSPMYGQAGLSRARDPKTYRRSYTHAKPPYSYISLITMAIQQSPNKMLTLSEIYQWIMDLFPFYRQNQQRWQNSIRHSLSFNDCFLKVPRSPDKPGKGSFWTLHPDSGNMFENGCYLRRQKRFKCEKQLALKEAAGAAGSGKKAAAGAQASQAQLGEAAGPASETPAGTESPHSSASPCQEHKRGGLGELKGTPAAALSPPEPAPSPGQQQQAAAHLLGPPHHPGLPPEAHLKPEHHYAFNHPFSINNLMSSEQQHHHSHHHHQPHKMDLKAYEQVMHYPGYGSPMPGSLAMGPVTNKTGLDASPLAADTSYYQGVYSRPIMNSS
Method: ATG_CIS is a cell-based, multiplexed-readout assay that uses HepG2, a human liver cell line, with measurements taken at 24 hours after chemical dosing in a 24-well plate.ATG_FoxA2_CIS is one of 52 assay component(s) measured or calculated from the ATG_CIS assay. It is designed to make measurements of mRNA induction, a form of inducible reporter, as detected with fluorescence intensity signals by Reverse transcription polymerase chain reaction (RT-PCR) and Capillary electrophoresis technology.Data from the assay component ATG_FoxA2_CIS was analyzed into 1 assay endpoint. This assay endpoint, ATG_FoxA2_CIS, was analyzed with bidirectional fitting relative to DMSO as the negative control and baseline of activity. Using a type of inducible reporter, measures of mRNA for gain or loss-of-signal activity can be used to understand the reporter gene at the transcription factor-level as they relate to the gene FOXA2. Furthermore, this assay endpoint can be referred to as a primary readout, because this assay has produced multiple assay endpoints where this one serves a reporter gene function. To generalize the intended target to other relatable targets, this assay endpoint is annotated to the dna binding intended target family, where the subfamily is forkhead box protein.
Human liver HepG2 cells are transiently transfected with multiple reporter transcription units (MRTUs) in 6-well plates using FuGene 6 reagent (Roche; 3 ml FuGene/1 mg DNA). The MRTU constructs are regulated by a cis-regulating element (promoter). […] A major difference between the CIS and TRANS system is that in CIS activities of endogenous TFs are measured, whereas the TRANS assay evaluates changes in activities of exogenous, chimeric NR-Gal4 proteins. […] At the end of 24 hour incubation, total RNA was isolated using TriZol reagent (Invitrogen). The isolated RNA is then reverse-transcribed using oligo(dT) primer and Mo-MLV reverse transcriptase (Invitrogen) with DNAse I (Ambion) treatment for 30 min. The one-tenth of the produced cDNA was amplified by PCR using Taq DNA polymerase (Invitrogen) and two reporter sequence-specific primers. The PCR products were fluorescently labeled by primer extension with 6-arboxyfluorescein (6-FAM) 5'-labeled reporter sequence-specific primer (2 min at 95 C, 20 s at 68 C and 10 min at 72 C) and these products were digested with 5U of HpaI (New England Biolabs) for 2h at 37 C. The fragments were purified using Qiaquick PCR columns (Qiagen), analyzed on an ABI 3130xL genetic analyzer (Applied Biosystems) with peak positions identified by using a set of X-rhodamine (ROX)-labeled MapMarker1000 molecular weight standards (BioVentures). The raw capillary electrophoresis data was processed using Attagraph software (Attagene).
With `CCC[CH2][Sn]([Cl])([Cl])[Cl]` the outcome was “inactive”. With `CC12CC1(C)C(=O)N(c1cc(Cl)cc(Cl)c1)C2=O` (stereo not given) the outcome was “inactive”. In the case of `CCc1ccccc1N`, the outcome is reported as “inactive”. For `CCCCOCCOC(C)=O`, the outcome was “inactive”. For `O=S(=O)(c1ccc(Cl)cc1)c1ccc(Cl)cc1`, the outcome was “inactive”. For `C=C(C)C(=O)[O][Sn]([CH2]CCC)([CH2]CCC)[CH2]CCC`, the outcome was “inactive”. For `CCCCCCCCc1ccc(O)cc1`, the outcome was “inactive”. For `Cl/C=C\C[N+]12CN3CN(CN(C3)C1)C2`, the outcome was “inactive”. For `N#Cc1ccccn1`, the outcome was “inactive”. For `COc1ccc(C=O)cc1`, the outcome was “inactive”. In the case of `CN(C)N=O`, the outcome is reported as “inactive”. `O=C(Cc1ccccc1)c1ccccc1` was tested, and the outcome was “inactive”. For `CC(=O)c1cc(C(C)(C)C)cc2c1CCC2(C)C`, the AC50 was 147 µM (active). In the case of `O=C1C2(Cl)C3(Cl)C4(Cl)C(Cl)(Cl)C5(Cl)C3(Cl)C1(Cl)C5(Cl)C24Cl` (stereo not given), the outcome is reported as “inactive”. For `C(=NC1CCCCC1)=NC1CCCCC1`, the outcome was “inactive”. For `Oc1cccc2cccnc12`, the outcome was “inactive”. In the case of `CCC(C)c1cccc(C(C)CC)c1O` (stereo not given), the outcome is reported as “inactive”. In the case of `C[C@@H]1C[C@@H]([C@H](O)CC2CC(=O)NC(=O)C2)C(=O)[C@@H](C)C1`, the outcome is reported as “inactive” and the AC50 is reported as 10.1 µM (active). With `Nc1cccc(Cl)c1` the outcome was “inactive”. For `ClC1=C(Cl)[C@]2(Cl)[C@@H]3[C@@H](Cl)[C@@H](Cl)C[C@@H]3[C@@]1(Cl)C2(Cl)Cl`, the outcome was “inactive”. For `C=CCc1ccc(OC)cc1`, the outcome was “inactive”. `CCC(C)(C)c1ccc(O)c(C(C)(C)CC)c1` was tested, and the outcome was “inactive”. In the case of `BrCCBr`, the outcome is reported as “inactive”. `CCOP(OCC)OCC` was tested, and the outcome was “inactive”. In the case of `O=[N+]([O-])c1ccc2c3c(cccc13)CC2`, the outcome is reported as “inactive”. For `CC(=[OH+])/C=C(/C)[O-].CC(=[OH+])/C=C(/C)[O-].CC(=[OH+])/C=C(/C)[O-].[Fe]`, the outcome was “inactive”. For `Cn1sc(Cl)cc1=O`, the outcome was “inactive”. For `CNC`, the outcome was “inactive”. With `ClCC(Cl)CCl` the outcome was “inactive”. For `O=C(OC1CCCCC1)c1ccccc1C(=O)OC1CCCCC1`, the outcome was “inactive”. `COP(=S)(OC)Oc1c(Cl)cc(C)cc1Cl` was tested, and the outcome was “inactive”. In the case of `CNC(=O)O/N=C/C(C)(C)S(C)=O` (stereo not given), the outcome is reported as “inactive”. `C[C@H]1O[C@@H](O[C@H]2[C@@H](O)C[C@H](O[C@H]3[C@@H](O)C[C@H](O[C@H]4CC[C@@]5(C)[C@H](CC[C@@H]6[C@@H]5CC[C@]5(C)[C@@H](C7=CC(=O)OC7)CC[C@]65O)C4)O[C@@H]3C)O[C@@H]2C)C[C@H](O)[C@@H]1O` was tested, and the outcome was “inactive”. For `CC1CN1P(=O)(N1CC1C)N1CC1C` (stereo not given), the outcome was “inactive”. For `CCOP(=O)(CN(CCO)CCO)OCC`, the outcome was “inactive”. `O=C(NCO)NCO` was tested, and the outcome was “inactive”. With `O=C(O)C(Cl)(Cl)Cl` the outcome was “inactive”. In the case of `CN(CCCC(=O)c1cccnc1)N=O`, the outcome is reported as “inactive”. `O=c1[nH]c(=O)[nH]c(=O)[nH]1` was tested, and the outcome was “inactive”.
